Screen size: about 5,500 compounds; about 2,000 (36%) were called active. Inconclusive results (about 18%) are left out. No stated cut-off is given here; in the data, active means normalized growth mostly below about 0.91 (no sharp cut-off); inconclusive means no clear call, values can overlap the other calls; inactive means mostly above about 0.92. Some of the results follow.
Test: chemical genetic growth profiling, strain panel (AID 1159580);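 further: tested at 20 µM; growth read once vehicle control cultures reached saturation at 30 °C; 1 = growth at the plate median or of vehicle wells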
Conditions: S. cerevisiae deletion strains, growth OD

Measured: normalized growth

C=C(C)C1Cc2c(ccc3c2OC2COc4cc(OC)c(OC)cc4C2C3=O)O1 (stereo unspecified)
inactive: locus YAL040C, strain CLN3, stronger effect = lower value 1.07 | locus YCL061C, strain MRC1 (second series), stronger effect = lower value 0.98 | locus YDR363W, strain ESC2, stronger effect = lower value 0.99 | locus YER002W, strain NOP16, stronger effect = lower value 0.992 | locus YNL153C, strain GIM3, stronger effect = lower value 0.942 | locus YNL175C, strain NOP13, stronger effect = lower value 0.955 | locus YNL197C, strain WHI3, stronger effect = lower value 0.979 | locus YNL224C, strain SQS1, stronger effect = lower value 0.964 | locus YNL322C, strain KRE1, stronger effect = lower value 0.98 | locus YOR083W, strain WHI5 (second series), stronger effect = lower value 0.958 | locus YPL055C, strain LGE1, stronger effect = lower value 1.01

Source: PubChem BioAssay AID1159580 (chemical genetic matrix, 2015)
